Measured values reported in the supplement of paper PMC9262897, “Low-cost anti-mycobacterial drug discovery using engineered E. coli” (Nature Communications, 2022).
Where a name gives a salt, the structure may show the parent alone. ± gives the standard deviation of the averaged measurements.

Experiments:
Test in all cases: growth (OD600 after 10 h); higher = more growth (less inhibition)
[1] = test system: E. coli TESEC Alr+ wild-type control; details: compound 0.1 mM; raw OD600 reference: median of DMSO wells 0.241, cell-free background 0.041
Description: (§1)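 TESEC Mtb Alr E. coli, or the Alr+ wild-type control, in 384-well plates with Prestwick library compounds at 0.1 mM and 1% DMSO, across arabinose induction levels of 1E3 to 1E7 nM. Growth is read as OD600 after 10 h at 37 °C in triplicate biological replicates.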

E. coli TESEC Mtb Alr [2] = details: compound 0.1 mM
Description: as §1

E. coli TESEC Mtb Asd = details: compound 0.1 mM
Description: (§2)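 TESEC E. coli strains in which the native enzyme is deleted and replaced by arabinose-inducible Mtb Asd, DapB, CysH or TrpD, each grown in its selective medium. Strains were screened against the Prestwick library at 0.1 mM and 1% DMSO in 384-well format at low and high arabinose induction. Growth is read as OD600 after 10 h in triplicate.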

E. coli TESEC Mtb DapB = details: compound 0.1 mM
Description: as §2

[3] = test system: E. coli TESEC Alr+ wild-type control; details: compound 0.1 mM; raw OD600 reference: median of DMSO wells 0.49, cell-free background 0.052
Description: (§3)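 TESEC Mtb Alr E. coli (ΔaraC ΔtolC ΔentC Δalr ΔdadX, arabinose-inducible Mtb Alr) or the Alr+ wild-type control strain, grown in defined M9-fructose medium without D-alanine in 96-well plates with Prestwick library compounds at 0.1 mM and 1% DMSO. Low Alr induction is 0.1 µM arabinose and high induction is 10 mM arabinose.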

E. coli TESEC Mtb Alr [4] = details: compound 0.1 mM; remark: listed apart in the source
Description: as §3

[5] = arabinose 1000 nM, raw OD600 reference: median of DMSO wells 0.294, cell-free background 0.041
[6] = arabinose 10000 nM, raw OD600 reference: median of DMSO wells 0.264, cell-free background 0.041
[7] = arabinose 100000 nM, raw OD600 reference: median of DMSO wells 0.201, cell-free background 0.041
[8] = arabinose 1000000 nM, raw OD600 reference: median of DMSO wells 0.193, cell-free background 0.041
[9] = arabinose 10000000 nM, raw OD600 reference: median of DMSO wells 0.146, cell-free background 0.041
[10] = arabinose induction (level): High, raw OD600 reference: median of DMSO wells 0.331, cell-free background 0.041
[11] = arabinose induction (level): Low, raw OD600 reference: median of DMSO wells 0.417, cell-free background 0.041
[12] = arabinose induction (level): High, raw OD600 reference: median of DMSO wells […], cell-free background 0.041
[13] = arabinose induction (level): Low, raw OD600 reference: median of DMSO wells 0.227, cell-free background 0.041
[14] = arabinose 100 nM, raw OD600 reference: median of DMSO wells 0.413, cell-free background 0.052
[15] = arabinose 10000000 nM, raw OD600 reference: median of DMSO wells […], cell-free background 0.052

| Compound | growth [1] | growth (E. coli TESEC Mtb Alr [2]; [5]) | growth (E. coli TESEC Mtb Alr [2]; [6]) | growth (E. coli TESEC Mtb Alr [2]; [7]) | growth (E. coli TESEC Mtb Alr [2]; [8]) | growth (E. coli TESEC Mtb Alr [2]; [9]) | growth (E. coli TESEC Mtb Asd; [10]) | growth (E. coli TESEC Mtb Asd; [11]) | growth (E. coli TESEC Mtb DapB; [12]) | growth (E. coli TESEC Mtb DapB; [13]) | growth [3] | growth (E. coli TESEC Mtb Alr [4]; [14]) | growth (E. coli TESEC Mtb Alr [4]; [15]) |
| --- | --- | --- | --- | --- | --- | --- | --- | --- | --- | --- | --- | --- | --- |
| C[C@@H]1[C@H](O)[C@@H](C)/C=C/C=C/C=C/C=C/C=C/C=C/C=C/[C@H](O[C@@H]2O[C@H](C)[C@@H](O)[C@H](N)[C@@H]2O)C[C@@H]2O[C@](O)(C[C@@H](O)C[C@@H](O)[C@H](O)CC[C@@H](O)C[C@@H](O)CC(=O)O[C@H]1C)C[C@H](O)[C@H]2C(=O)O [Amphotericin B] | 0.316 ± 0.0027 | 0.33 ± 0.0067 | 0.27 ± 0.0035 | 0.345 ± 0.0081 | 0.182 ± 0.0098 | 0.261 ± 0.0027 | 0.416 ± 0.042 | 0.504 ± 0.026 | 0.208 ± 0.019 | 0.237 ± 0.046 | 0.532 ± 0.087 | 0.433 ± 0.022 | 0.478 ± 0.027 |
| Cc1[nH]c(=O)c(C#N)cc1-c1ccncc1 [Milrinone] | 0.199 ± 0.0031 | 0.27 ± 0.0094 | 0.229 ± 0.0033 | 0.169 ± 0.018 | 0.136 ± 0.0068 | 0.148 ± 0.0037 | 0.304 ± 0.06 | 0.329 ± 0.054 | 0.212 ± 0.0044 | 0.236 ± 0.014 | 0.636 ± 0.046 | 0.43 ± 0.0055 | 0.305 ± 0.0071 |
| CCN(CC)CCCC(C)Nc1c2ccc(Cl)cc2nc2ccc(OC)cc12 (configuration not stated) [Quinacrine dihydrochloride hydrate] | 0.0702 ± 0.00072 | 0.0775 ± 0.016 | 0.0444 ± 0.00085 | 0.104 ± 0.0031 | 0.04497 ± 0.00023 | 0.1 ± 0.0037 | 0.0701 ± 0.0057 | 0.0679 ± 0.006 | 0.156 ± 0.022 | 0.0986 ± 0.073 | 0.125 ± 0.049 | 0.421 ± 0.0083 | 0.222 ± 0.025 |
| CCN1CCC[C@H]1CNC(=O)c1c(OC)ccc(Br)c1OC [Remoxipride Hydrochloride] | 0.256 ± 0.007 | 0.304 ± 0.016 | 0.259 ± 0.004 | 0.192 ± 0.0085 | 0.184 ± 0.0027 | 0.136 ± 0.0041 | 0.288 ± 0.032 | 0.445 ± 0.015 | 0.195 ± 0.0092 | 0.218 ± 0.039 | 0.588 ± 0.039 | 0.416 ± 0.017 | 0.338 ± 0.039 |
| CCCCC(CC)CNC(=N)NC(=N)NCCCCCCNC(=N)NC(=N)NCC(CC)CCCC (configuration not stated) [Alexidine dihydrochloride] | 0.0519 ± 0.0017 | 0.0821 ± 0.0028 | 0.0849 ± 0.0013 | 0.0842 ± 0.0022 | 0.0553 ± 0.0016 | 0.0814 ± 0.004 | 0.0536 ± 0.00095 | 0.0584 ± 0.0047 | 0.0749 ± 0.029 | 0.071 ± 0.014 | 0.0485 ± 0.0022 | 0.0695 ± 0.012 | 0.0779 ± 0.013 |
| CCCCNC(=O)NS(=O)(=O)c1ccc(C)cc1 [Tolbutamide] | 0.253 ± 0.0049 | 0.295 ± 0.005 | 0.243 ± 0.0065 | 0.191 ± 0.018 | 0.16 ± 0.006 | 0.136 ± 0.0022 | 0.222 ± 0.016 | 0.405 ± 0.074 | 0.187 ± 0.021 | 0.186 ± 0.012 | 0.521 ± 0.12 | 0.409 ± 0.006 | 0.352 ± 0.021 |
| C[N+](C)(C)CCOC(N)=O [Carbachol] | 0.251 ± 0.0053 | 0.309 ± 0.014 | 0.284 ± 0.02 | 0.177 ± 0.0065 | 0.186 ± 0.006 | 0.164 ± 0.0027 | 0.475 ± 0.0086 | 0.438 ± 0.051 | 0.194 ± 0.0084 | 0.26 ± 0.028 | 0.492 ± 0.011 | 0.409 ± 0.023 | 0.364 ± 0.014 |
| O=C1CCC(N2C(=O)c3ccccc3C2=O)C(=O)N1 (configuration not stated) [Thalidomide] | 0.248 ± 0.0061 | 0.283 ± 0.0041 | 0.269 ± 0.014 | 0.204 ± 0.012 | 0.192 ± 0.0034 | 0.135 ± 0.0057 | 0.392 ± 0.098 | 0.461 ± 0.035 | 0.189 ± 0.016 | 0.24 ± 0.052 | 0.513 ± 0.072 | 0.424 ± 0.0084 | 0.346 ± 0.0072 |
| N[C@@H](C(=O)N[C@@H]1C(=O)N2C(C(=O)O)=C(Cl)CC[C@H]12)c1ccccc1 [Loracarbef] | 0.251 ± 0.0037 | 0.318 ± 0.0031 | 0.224 ± 0.0093 | 0.211 ± 0.024 | 0.175 ± 0.0071 | 0.151 ± 0.0052 | 0.362 ± 0.016 | 0.411 ± 0.0062 | 0.226 ± 0.017 | 0.234 ± 0.014 | 0.529 ± 0.067 | 0.0487 ± 0.0051 | 0.324 ± 0.024 |
| Nc1c(Br)cc(Br)cc1CN[C@H]1CC[C@H](O)CC1 [Ambroxol hydrochloride] | 0.202 ± 0.0077 | 0.256 ± 0.014 | 0.283 ± 0.0086 | 0.18 ± 0.031 | 0.1617 ± 0.0016 | 0.149 ± 0.0085 | 0.168 ± 0.021 | 0.318 ± 0.06 | 0.204 ± 0.015 | 0.221 ± 0.029 | 0.626 ± 0.055 | 0.406 ± 0.0096 | 0.312 ± 0.015 |
| CC(CNC1CCCCC1)OC(=O)c1ccccc1 (configuration not stated) [Hexylcaine hydrochloride] | 0.242 ± 0.016 | 0.303 ± 0.0092 | 0.273 ± 0.0072 | 0.191 ± 0.0085 | 0.173 ± 0.0098 | 0.1577 ± 0.0015 | 0.452 ± 0.026 | 0.489 ± 0.039 | 0.2 ± 0.027 | 0.233 ± 0.024 | 0.552 ± 0.022 | 0.409 ± 0.016 | 0.309 ± 0.0087 |
| N=C(NCCCCCCNC(=N)NC(=N)Nc1ccc(Cl)cc1)NC(=N)Nc1ccc(Cl)cc1 [Chlorhexidine] | 0.04463 ± 0.00035 | 0.0435 ± 0.00051 | 0.0456 ± 0.003 | 0.0447 ± 0.0014 | 0.04363 ± 0.00015 | 0.0449 ± 0.0005 | 0.0592 ± 0.0021 | 0.0584 ± 0.0011 | 0.0506 ± 0.0011 | 0.0542 ± 0.0085 | 0.0486 ± 0.0014 | 0.04807 ± 5.8e-05 | 0.054 ± 0.0013 |
| c1ccc(C2CN3CCSC3=N2)cc1 (configuration not stated) [Tetramisole hydrochloride] | 0.244 ± 0.003 | 0.303 ± 0.011 | 0.259 ± 0.0099 | 0.242 ± 0.045 | 0.176 ± 0.0046 | 0.16 ± 0.0039 | 0.257 ± 0.033 | 0.358 ± 0.046 | 0.203 ± 0.02 | 0.252 ± 0.035 | 0.529 ± 0.087 | 0.408 ± 0.014 | 0.316 ± 0.015 |
| CC(=O)N(CC(O)CO)c1c(I)c(C(=O)NCC(O)CO)c(I)c(C(=O)NCC(O)CO)c1I (configuration not stated) [Iohexol] | 0.242 ± 0.011 | 0.285 ± 0.0098 | 0.276 ± 0.0072 | 0.221 ± 0.043 | 0.195 ± 0.004 | 0.1422 ± 0.0012 | 0.35 ± 0.046 | 0.414 ± 0.056 | 0.195 ± 0.014 | 0.201 ± 0.02 | 0.512 ± 0.11 | 0.418 ± 0.01 | 0.343 ± 0.022 |
